Results filed as inconclusive are left out. Active and inactive are the calls of the source. Calls follow the shape of the dose curve; as a rule, active = well fitted curve in the direction sought with a large enough effect in the repeat runs; inconclusive = weak or mixed curves; inactive = no such curve, though single readings can be large; an effect the other way counts as inactive or inconclusive.
How the values were obtained:
[1] = qHTS RealTime-Glo MT Cell Viability Assay in HEK293 cells - 32 hour (AID 1224868); also: top concentration of the series differs between compounds; nearly all actives have a fitted effect of over 50% in size
Procedure, shortened: (§1)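 HEK293 cells seeded with NanoLuc/prosubstrate reagent, rested 5 h at 37 C, then dosed and kept at 37 C up to 40 h. Nonlytic real-time luminescence from viable cells read at 0, 8, 16, 24, 32 and 40 h.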

[2] = A CellTox Green Cytotoxicity Assay to monitor cytotoxicity in HEK293 cells - 0 hour (AID 1224869); also: nearly all actives have a fitted effect of over 50% in size
Procedure, shortened: (§2)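 Tox21 screen in HEK293: membrane-impermeant cyanine dye fluoresces on binding dead-cell DNA; compound pinned 5 h post-seeding, plates held at 37 C, signal read repeatedly through 40 h.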

[3] = qHTS RealTime-Glo MT Cell Viability Assay in HepG2 cells - 40 hour (AID 1224870); also: nearly all actives have a fitted effect of over 50% in size
Procedure, shortened: (§3)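 Real-time viability: cells seeded at 600 per well together with NanoLuc and cell-permeant prosubstrate, compounds added after 5 h incubation. Luminescence tracked at 0, 8, 16, 24, 32 and 40 h of exposure.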

[4] = A CellTox Green Cytotoxicity Assay to monitor cytotoxicity in HEK293 cells - 40 hour (AID 1224871); also: nearly all actives have a fitted effect of over 45% in size
Procedure, shortened: as §2

[5] = qHTS RealTime-Glo MT Cell Viability Assay in HEK293 cells - 16 hour (AID 1224872); also: top concentration of the series differs between compounds; nearly all actives have a fitted effect of over 50% in size
Procedure, shortened: as §1

[6] = qHTS RealTime-Glo MT Cell Viability Assay in HepG2 cells - 8 hour (AID 1224873); also: nearly all actives have a fitted effect of over 55% in size
Procedure, shortened: as §3

[7] = qHTS RealTime-Glo MT Cell Viability Assay in HEK293 cells - 40 hour (AID 1224874); details: RealTime-Glo luminescence, active compounds read low; also: nearly all actives have a fitted effect of over 50% in size
Procedure, shortened: (§4)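 HEK293 + NanoLuc + prosubstrate, 600 cells/well; 5 h, 37 C/5% CO2; compound 23 nL in DMSO by pintool; 37 C; luminescence read at 0, 8, 16, 24, 32 and 40 h time points.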

[8] = A CellTox Green Cytotoxicity Assay to monitor cytotoxicity in HEK293 cells - 24 hour (AID 1224875); also: series mostly up to about 77 µM; nearly all actives have a fitted effect of over 45% in size
Procedure, shortened: as §2

[9] = A CellTox Green Cytotoxicity Assay to monitor cytotoxicity in HepG2 cells - 16 hour (AID 1224876); also: nearly all actives have a fitted effect of over 45% in size
Procedure, shortened: (§5)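 Measurements at 0, 8, 16, 24, 32 and 40 h of treatment captured CellTox Green fluorescence in HepG2 cells that had been co-plated with reagent and preincubated 5 h at 37 C/5% CO2.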

[10] = qHTS RealTime-Glo MT Cell Viability Assay in HepG2 cells - 32 hour (AID 1224877); also: nearly all actives have a fitted effect of over 55% in size
Procedure, shortened: (§6)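 HepG2 cells (600/well) were dispensed with RealTime-Glo reagents, incubated 5 h at 37 °C, then treated with compounds in DMSO for up to 40 h. Nonlytic NanoLuc luminescence reflecting viable cells was read at each stated time point.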

[11] = A CellTox Green Cytotoxicity Assay to monitor cytotoxicity in HepG2 cells - 24 hour (AID 1224878); also: nearly all actives have a fitted effect of over 45% in size
Procedure, shortened: as §5

[12] = A CellTox Green Cytotoxicity Assay to monitor cytotoxicity in HepG2 cells - 40 hour (AID 1224879); also: nearly all actives have a fitted effect of over 40% in size
Procedure, shortened: as §5

[13] = qHTS RealTime-Glo MT Cell Viability Assay in HEK293 cells - 0 hour (AID 1224880)
Procedure, shortened: as §4

[14] = A CellTox Green Cytotoxicity Assay to monitor cytotoxicity in HEK293 cells - 32 hour (AID 1224881); also: nearly all actives have a fitted effect of over 40% in size
Procedure, shortened: as §2

[15] = A CellTox Green Cytotoxicity Assay to monitor cytotoxicity in HepG2 cells - 0 hour (AID 1224882); also: nearly all actives have a fitted effect of over 35% in size
Procedure, shortened: as §5

[16] = A CellTox Green Cytotoxicity Assay to monitor cytotoxicity in HepG2 cells - 32 hour (AID 1224883); also: nearly all actives have a fitted effect of over 50% in size
Procedure, shortened: as §5

[17] = A CellTox Green Cytotoxicity Assay to monitor cytotoxicity in HEK293 cells - 8 hour (AID 1224884); also: nearly all actives have a fitted effect of over 35% in size
Procedure, shortened: as §2

[18] = qHTS RealTime-Glo MT Cell Viability Assay in HepG2 cells - 16 hour (AID 1224885); also: nearly all actives have a fitted effect of over 50% in size
Procedure, shortened: as §6

[19] = qHTS RealTime-Glo MT Cell Viability Assay in HEK293 cells - 24 hour (AID 1224886)
Procedure, shortened: as §1

[20] = qHTS RealTime-Glo MT Cell Viability Assay in HEK293 cells - 8 hour (AID 1224887)
Procedure, shortened: as §4
% is scaled to controls: 0 for no effect and ±100 for the full control effect.

CCCCCCCCCCCBr
inactive: outcome [1] | outcome [2] | outcome [3] | Potency [4] | outcome [5] | outcome [6] | max response [7] -3.54% | Potency [8] | Potency [9] | outcome [10] | Potency [11] | Potency [12] | Potency [13] | Potency [14] | Potency [15] | Potency [16] | Potency [17] | outcome [18] | outcome [19] | outcome [20]

C=CCCCCCCCCCCCCCC
inactive: activity change, negative = cytotoxic [1] -0.171% [at 15.8 µM] | cytotoxicity [2] -0.258% [at 15.8 µM] | activity change, negative = cytotoxic [3] -8.43% [at 15.8 µM] | cytotoxicity increase [4] 0.351% [at 15.8 µM] | activity change, negative = cytotoxicity [5] -2.4% [at 15.8 µM] | viability change, negative = cytotoxic [6] 2.93% [at 15.8 µM] | max response [7] 0.625% | activity change [8] -0.0594% [at 15.8 µM, active compounds read high] | cytotoxicity increase [9] 2.79% [at 15.8 µM] | activity change, negative = cytotoxic [10] -5.43% [at 15.8 µM] | cytotoxicity [11] 1.07% [at 15.8 µM] | cytotoxicity increase [12] -1.48% [at 15.8 µM] | activity change, negative = cytotoxicity [13] -0.897% [at 15.8 µM] | cytotoxicity increase [14] -0.422% [at 15.8 µM] | cytotoxicity [15] 7.56% [at 15.8 µM] | cytotoxicity increase [16] -0.009% [at 15.8 µM] | cytotoxicity increase [17] 2.81% [at 15.8 µM] | activity change, negative = cytotoxic [18] -0.802% [at 15.8 µM] | activity change, negative = cytotoxicity [19] -1.45% [at 15.8 µM] | activity change, negative = cytotoxicity [20] -3.89% [at 15.8 µM]

CC(C)(Sc1cc(C(C)(C)C)c(O)c(C(C)(C)C)c1)Sc1cc(C(C)(C)C)c(O)c(C(C)(C)C)c1
inactive: outcome [1] | outcome [2] | outcome [3] | Potency [4] | outcome [5] | outcome [6] | max response [7] 3.52% | Potency [8] | Potency [9] | outcome [10] | Potency [11] | Potency [12] | Potency [13] | Potency [14] | Potency [15] | Potency [16] | Potency [17] | outcome [18] | outcome [19] | outcome [20]

C[C@@H]1CCC[C@H](C)N1CCCC(O)(c1ccccc1)c1ccccn1 (some centres not stated)
inactive: outcome [1] | outcome [2] | outcome [3] | Potency [4] | outcome [5] | outcome [6] | max response [7] 4.53% | Potency [8] | Potency [9] | outcome [10] | Potency [11] | Potency [12] | Potency [13] | Potency [14] | Potency [15] | Potency [16] | Potency [17] | outcome [18] | outcome [20]

C/C(Cl)=C/CCl
inactive: outcome [1] | outcome [2] | outcome [3] | Potency [4] | outcome [5] | outcome [6] | max response [7] 16% | Potency [8] | Potency [9] | outcome [10] | Potency [11] | Potency [12] | Potency [13] | Potency [14] | Potency [16] | Potency [17] | outcome [18] | outcome [19] | outcome [20]

CC(=O)SC[C@@H](C)C(=O)N1CCC[C@H]1C(=O)N[C@@H](Cc1ccccc1)C(=O)O
inactive: outcome [1] | outcome [2] | outcome [3] | Potency [4] | outcome [5] | outcome [6] | max response [7] 3.03% | Potency [8] | Potency [9] | outcome [10] | Potency [11] | Potency [12] | Potency [13] | Potency [14] | Potency [15] | Potency [16] | Potency [17] | outcome [18] | outcome [20]

N=C(N)S(=O)O
inactive: outcome [1] | outcome [2] | outcome [3] | Potency [4] | outcome [5] | outcome [6] | max response [7] 11.7% | Potency [8] | Potency [9] | outcome [10] | Potency [11] | Potency [12] | Potency [13] | Potency [15] | Potency [16] | Potency [17] | outcome [18] | outcome [19] | outcome [20]

O=S(=O)(O)c1ccc(Cl)cc1
inactive: outcome [1] | outcome [2] | outcome [3] | Potency [4] | outcome [5] | outcome [6] | max response [7] 0.949% | Potency [8] | Potency [9] | outcome [10] | Potency [11] | Potency [12] | Potency [13] | Potency [14] | Potency [15] | Potency [16] | Potency [17] | outcome [18] | outcome [20]

CNC(C)=O
inactive: outcome [1] | outcome [2] | outcome [3] | Potency [4] | outcome [5] | outcome [6] | max response [7] -0.0492% | Potency [8] | Potency [9] | outcome [10] | Potency [11] | Potency [12] | Potency [13] | Potency [14] | Potency [15] | Potency [16] | Potency [17] | outcome [18] | outcome [19] | outcome [20]

CCO/C=C1\N=C(c2ccccc2)OC1=O
inactive: outcome [1] | outcome [2] | outcome [3] | Potency [4] | outcome [5] | outcome [6] | max response [7] 18.4% | Potency [8] | Potency [9] | outcome [10] | Potency [11] | Potency [12] | Potency [13] | Potency [14] | Potency [15] | Potency [17] | outcome [18] | outcome [19] | outcome [20]

CC(=O)O[C@@H]1CC2C3CCc4cc(OC(=O)c5ccccc5)ccc4C3CCC2(C)[C@H]1OC(C)=O (some centres not stated)
inactive: outcome [1] | outcome [2] | outcome [3] | Potency [4] | outcome [5] | outcome [6] | max response [7] 0.184% | Potency [8] | Potency [9] | outcome [10] | Potency [11] | Potency [12] | Potency [13] | Potency [14] | Potency [15] | Potency [17] | outcome [18] | outcome [19] | outcome [20]

COC(C)(C)CC(C)=O
inactive: outcome [1] | outcome [2] | outcome [3] | Potency [4] | outcome [5] | outcome [6] | max response [7] 1.4% | Potency [8] | Potency [9] | outcome [10] | Potency [11] | Potency [12] | Potency [13] | Potency [14] | Potency [15] | Potency [16] | Potency [17] | outcome [18] | outcome [19] | outcome [20]

O=S(=O)(O)CC(O)CCl (configuration not stated)
inactive: outcome [1] | outcome [2] | outcome [3] | Potency [4] | outcome [5] | outcome [6] | max response [7] 5.44% | Potency [8] | Potency [9] | outcome [10] | Potency [11] | Potency [12] | Potency [13] | Potency [14] | Potency [16] | Potency [17] | outcome [18] | outcome [19] | outcome [20]

COc1ccc2cc(CCC(C)=O)ccc2c1
inactive: outcome [1] | outcome [2] | outcome [3] | Potency [4] | outcome [5] | outcome [6] | max response [7] -11.3% | Potency [8] | Potency [9] | outcome [10] | Potency [11] | Potency [12] | Potency [13] | Potency [14] | Potency [15] | Potency [16] | Potency [17] | outcome [18] | outcome [19] | outcome [20]

Reference: PubChem BioAssay (Tox21)
